# Reference: PubChem BioAssay AID651681 (Broad Institute, 2012)
# Calls of active or inactive are those of the source.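 How the source made its calls: active means compound with fitted CDK2 half-maximal potency at or below twice its top tested dose; inconclusive means flat curve near 30 to 70% inhibition, or poor fit; inactive means the rest.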
# Target: Cyclin-dependent kinase 2 (Homo sapiens) + Cyclin-A2 (Homo sapiens) (UniProt P20248+P24941)
# Assay: CDK2/cyclin A inhibitors, off-target check, dose response, selectivity assay for Dyrk1A inhibitor project, biochemical, dry powder, set 3 (AID 651681)
# Cyclin-dependent kinase 2 (Homo sapiens) + Cyclin-A2 (Homo sapiens), sequence (P20248 whole entry, looked up, one chain of several): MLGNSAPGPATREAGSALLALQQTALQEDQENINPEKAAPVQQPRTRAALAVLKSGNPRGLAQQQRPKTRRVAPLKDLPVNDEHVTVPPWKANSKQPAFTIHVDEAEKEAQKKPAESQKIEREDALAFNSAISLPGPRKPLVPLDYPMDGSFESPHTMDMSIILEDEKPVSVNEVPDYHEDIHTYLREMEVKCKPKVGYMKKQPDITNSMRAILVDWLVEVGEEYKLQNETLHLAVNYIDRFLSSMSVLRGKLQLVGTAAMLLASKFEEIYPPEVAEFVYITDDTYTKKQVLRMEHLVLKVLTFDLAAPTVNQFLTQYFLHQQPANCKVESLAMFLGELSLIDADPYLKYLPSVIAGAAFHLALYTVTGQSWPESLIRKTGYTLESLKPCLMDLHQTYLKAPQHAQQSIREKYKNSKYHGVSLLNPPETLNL
smiles,measurement,value
COc1ccc2c(c1)[nH]c1c(C)nccc12,outcome,inactive
